# Measured values taken from paper PMC7862700, “An all-to-all approach to the identification of sequence-specific readers for epigenetic DNA modifications on cytosine”.
# Legend:
# Assay in all cases: DAPPL (digital affinity profiling via proximity ligation, sequencing); 10 mM Tris-HCl pH 7.5, 50 mM NaCl, 1 mM DTT, 4% glycerol, room temperature, 30 min; GST-TFs on glutathione beads, 16-mer random dsDNA library, 0.1% formaldehyde crosslink after washing; high values mean tight binding
# [1] = target: T1, FEV (Homo sapiens, UniProt Q99581 1-238); conditions: protein: recombinant; tags: N-terminal GST; dsDNA, one strand shown
# T1 sequence: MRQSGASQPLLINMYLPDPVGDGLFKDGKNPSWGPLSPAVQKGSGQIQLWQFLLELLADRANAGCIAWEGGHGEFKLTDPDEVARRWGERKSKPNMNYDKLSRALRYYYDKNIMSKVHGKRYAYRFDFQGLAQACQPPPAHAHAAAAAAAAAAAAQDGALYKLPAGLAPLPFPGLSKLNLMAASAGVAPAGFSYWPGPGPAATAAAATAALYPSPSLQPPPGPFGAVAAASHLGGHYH
# In short: (§1)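 In yeast, human transcription factors were expressed with a GST fusion, then pulled down on glutathione beads and given DNA barcodes. Pooled with a tag-only sample, they were exposed to 200 nmole of a 16-mer random double-stranded DNA library (Tris/NaCl/DTT/glycerol buffer, room temperature, 30 min), washed, crosslinked with 0.1% formaldehyde, proximity-ligated using BsaI/T4 ligase for 1 h at 37 °C, PCR-amplified and read on an Illumina NextSeq500. Each hexamer's frequency of reads for a factor, divided by the matching frequency for the tag-only sample, gives the binding signal.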
# [2] = target: ETV5 (Homo sapiens, UniProt P41161 1-510); conditions: protein: recombinant; tags: N-terminal GST; dsDNA, one strand shown
# In short: as §1
# [3] = target: HSF1 (Homo sapiens, UniProt Q00613 1-529); conditions: protein: recombinant; tags: N-terminal GST; chain copies: 3; dsDNA, one strand shown
# In short: as §1
# [4] = target: T2, SPIC (Homo sapiens, UniProt Q8N5J4 1-248); conditions: protein: recombinant; tags: N-terminal GST; dsDNA, one strand shown
# T2 sequence: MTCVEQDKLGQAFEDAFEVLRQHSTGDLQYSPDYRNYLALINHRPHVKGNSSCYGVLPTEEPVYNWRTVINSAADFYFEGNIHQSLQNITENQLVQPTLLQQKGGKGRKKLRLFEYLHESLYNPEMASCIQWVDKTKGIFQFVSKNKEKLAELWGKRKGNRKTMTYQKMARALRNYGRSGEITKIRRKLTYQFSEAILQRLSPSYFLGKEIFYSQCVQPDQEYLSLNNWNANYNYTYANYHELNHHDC
# In short: as §1
# [5] = target: ELF4 (Homo sapiens, UniProt Q99607 1-663); conditions: protein: recombinant; tags: N-terminal GST; dsDNA, one strand shown
# In short: as §1
# [6] = target: T3, ELK4 (Homo sapiens, UniProt P28324-2 1-405); conditions: protein: recombinant; tags: N-terminal GST; dsDNA, one strand shown
# T3 sequence: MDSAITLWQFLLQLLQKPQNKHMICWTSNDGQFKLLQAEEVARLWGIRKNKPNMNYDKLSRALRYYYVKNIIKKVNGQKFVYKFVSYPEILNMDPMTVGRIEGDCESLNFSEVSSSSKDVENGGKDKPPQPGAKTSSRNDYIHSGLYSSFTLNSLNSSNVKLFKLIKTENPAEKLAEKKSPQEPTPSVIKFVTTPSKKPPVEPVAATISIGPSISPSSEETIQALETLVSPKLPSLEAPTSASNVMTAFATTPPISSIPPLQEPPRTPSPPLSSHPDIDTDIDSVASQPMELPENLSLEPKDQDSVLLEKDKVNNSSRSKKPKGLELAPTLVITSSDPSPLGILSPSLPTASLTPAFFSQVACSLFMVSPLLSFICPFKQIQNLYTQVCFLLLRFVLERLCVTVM
# In short: as §1
# [7] = target: T4, ETV2 (Homo sapiens, UniProt O00321 1-342); conditions: protein: recombinant; tags: N-terminal GST; dsDNA, one strand shown
# T4 sequence: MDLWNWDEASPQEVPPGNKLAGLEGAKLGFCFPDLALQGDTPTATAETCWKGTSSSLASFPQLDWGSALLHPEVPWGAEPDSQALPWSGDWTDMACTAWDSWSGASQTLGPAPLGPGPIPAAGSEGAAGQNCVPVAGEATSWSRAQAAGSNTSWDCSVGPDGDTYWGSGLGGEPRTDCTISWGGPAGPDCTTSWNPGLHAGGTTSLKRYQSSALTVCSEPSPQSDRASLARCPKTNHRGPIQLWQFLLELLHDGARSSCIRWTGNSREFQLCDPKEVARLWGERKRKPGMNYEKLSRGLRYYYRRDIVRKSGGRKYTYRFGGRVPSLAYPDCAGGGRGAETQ
# In short: as §1
# [8] = target: T5, ELF3 (Homo sapiens, UniProt P78545 1-371); conditions: protein: recombinant; tags: N-terminal GST; dsDNA, one strand shown
# T5 sequence: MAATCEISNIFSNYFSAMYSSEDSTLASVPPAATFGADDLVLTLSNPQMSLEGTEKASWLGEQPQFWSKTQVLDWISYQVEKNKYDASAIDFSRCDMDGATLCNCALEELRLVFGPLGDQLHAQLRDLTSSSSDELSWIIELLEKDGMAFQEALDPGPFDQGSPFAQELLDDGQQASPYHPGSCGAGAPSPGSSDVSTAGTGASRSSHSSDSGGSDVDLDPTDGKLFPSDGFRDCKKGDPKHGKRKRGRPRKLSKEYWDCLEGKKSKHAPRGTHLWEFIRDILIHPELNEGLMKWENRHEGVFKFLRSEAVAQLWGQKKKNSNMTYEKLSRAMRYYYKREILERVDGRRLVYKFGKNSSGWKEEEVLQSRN
# In short: as §1
# [9] = target: CRX (Homo sapiens, UniProt O43186 1-299); conditions: protein: recombinant; tags: N-terminal GST; dsDNA, one strand shown
# In short: as §1
# Chain of ETV5 (P41161 whole entry): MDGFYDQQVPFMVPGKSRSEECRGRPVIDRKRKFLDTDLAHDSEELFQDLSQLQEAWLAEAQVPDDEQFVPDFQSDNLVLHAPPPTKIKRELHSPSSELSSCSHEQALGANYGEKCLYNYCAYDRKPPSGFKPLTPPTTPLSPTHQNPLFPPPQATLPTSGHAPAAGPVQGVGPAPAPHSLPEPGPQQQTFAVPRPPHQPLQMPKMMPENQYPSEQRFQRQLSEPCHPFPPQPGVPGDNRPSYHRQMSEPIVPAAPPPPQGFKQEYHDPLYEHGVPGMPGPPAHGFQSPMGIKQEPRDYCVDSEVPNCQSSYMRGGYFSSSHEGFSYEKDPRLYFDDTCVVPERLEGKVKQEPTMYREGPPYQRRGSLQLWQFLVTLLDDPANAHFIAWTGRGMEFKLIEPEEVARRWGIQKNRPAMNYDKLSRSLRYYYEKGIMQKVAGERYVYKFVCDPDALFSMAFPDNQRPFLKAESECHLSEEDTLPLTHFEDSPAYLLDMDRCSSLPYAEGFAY
# Chain of ELF4 (Q99607 whole entry): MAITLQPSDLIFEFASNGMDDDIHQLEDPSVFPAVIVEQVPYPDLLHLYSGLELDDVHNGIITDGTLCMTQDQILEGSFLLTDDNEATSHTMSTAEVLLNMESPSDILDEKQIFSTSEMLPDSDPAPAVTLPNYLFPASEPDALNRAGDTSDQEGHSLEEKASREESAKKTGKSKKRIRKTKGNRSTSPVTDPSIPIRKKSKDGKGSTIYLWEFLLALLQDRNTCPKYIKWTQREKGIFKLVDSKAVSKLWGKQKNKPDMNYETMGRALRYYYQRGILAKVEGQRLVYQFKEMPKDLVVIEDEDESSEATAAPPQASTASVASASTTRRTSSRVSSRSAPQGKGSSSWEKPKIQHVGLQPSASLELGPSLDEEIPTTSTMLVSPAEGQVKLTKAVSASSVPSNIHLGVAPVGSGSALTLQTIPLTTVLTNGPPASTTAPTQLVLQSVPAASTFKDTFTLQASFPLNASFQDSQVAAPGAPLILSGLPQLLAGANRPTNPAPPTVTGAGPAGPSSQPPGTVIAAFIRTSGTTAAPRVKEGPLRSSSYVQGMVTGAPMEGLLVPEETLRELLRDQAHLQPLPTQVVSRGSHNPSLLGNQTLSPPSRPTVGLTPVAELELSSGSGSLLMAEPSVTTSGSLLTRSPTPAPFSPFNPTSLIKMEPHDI
# Chain of HSF1 (Q00613 whole entry): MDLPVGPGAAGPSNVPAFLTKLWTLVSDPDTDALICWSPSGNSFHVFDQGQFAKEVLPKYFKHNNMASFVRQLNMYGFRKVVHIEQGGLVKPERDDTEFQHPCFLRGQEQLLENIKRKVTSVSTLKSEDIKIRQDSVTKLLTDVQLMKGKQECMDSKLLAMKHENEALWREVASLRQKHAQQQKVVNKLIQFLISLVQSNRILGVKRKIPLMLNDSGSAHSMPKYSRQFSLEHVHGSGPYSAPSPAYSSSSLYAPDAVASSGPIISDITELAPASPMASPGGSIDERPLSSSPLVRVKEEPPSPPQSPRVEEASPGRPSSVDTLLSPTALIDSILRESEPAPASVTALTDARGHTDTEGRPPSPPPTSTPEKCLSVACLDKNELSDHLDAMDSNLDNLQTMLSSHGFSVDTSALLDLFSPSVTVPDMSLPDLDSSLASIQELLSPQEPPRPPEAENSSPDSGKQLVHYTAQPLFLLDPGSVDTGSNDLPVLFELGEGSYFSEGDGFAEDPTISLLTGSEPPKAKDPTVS
# Chain of CRX (O43186 whole entry): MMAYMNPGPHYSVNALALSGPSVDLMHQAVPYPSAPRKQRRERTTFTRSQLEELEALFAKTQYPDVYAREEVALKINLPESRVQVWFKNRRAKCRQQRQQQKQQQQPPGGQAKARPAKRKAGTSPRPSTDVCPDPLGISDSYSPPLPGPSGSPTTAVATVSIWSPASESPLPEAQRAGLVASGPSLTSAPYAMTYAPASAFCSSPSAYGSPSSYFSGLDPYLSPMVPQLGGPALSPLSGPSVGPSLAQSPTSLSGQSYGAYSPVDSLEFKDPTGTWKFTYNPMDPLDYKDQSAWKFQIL
sequence,measurement,setting,value
AAGATA,binding signal,[1],"1.08 fold enrichment (6-mer frequency, TF over GST control)"
same,binding signal,[2],"1.14 fold enrichment (6-mer frequency, TF over GST control)"
same,binding signal,[3],"1.33 fold enrichment (6-mer frequency, TF over GST control)"
same,binding signal,[4],"1.06 fold enrichment (6-mer frequency, TF over GST control)"
same,binding signal,[5],"1.16 fold enrichment (6-mer frequency, TF over GST control)"
same,binding signal,[6],"1.12 fold enrichment (6-mer frequency, TF over GST control)"
same,binding signal,[7],"1.16 fold enrichment (6-mer frequency, TF over GST control)"
same,binding signal,[8],"1.03 fold enrichment (6-mer frequency, TF over GST control)"
same,binding signal,[9],"1.53 fold enrichment (6-mer frequency, TF over GST control)"
